# Where “and” joins values, the source holds several entries; their conditions need not be identical. Equal values may be shown once. The whole screen tested about 5,500 compounds, of which about 2,000 (36%) were called active. Not shown: some 18% with an inconclusive outcome. No stated cut-off is given here; in the data, active means normalized growth mostly below about 0.91 (no sharp cut-off); inconclusive means no clear call, values can overlap the other calls; inactive means mostly above about 0.92. The list shows a part of the results. A structure can be active in one record and inactive in another.
# Experiment: chemical genetic growth profiling, strain panel (AID 1159580);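 further: tested at 20 µM; growth read once vehicle control cultures reached saturation at 30 °C; 1 = growth at the plate median or of vehicle wells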
# Settings: S. cerevisiae deletion strains, growth OD
smiles,measurement,setting,value
NCCOB(c1ccccc1)c1ccccc1,normalized growth,"locus YAL021C, strain ccr4, stronger effect = lower value",0.936 (inactive) and 0.969 (inactive)
same,normalized growth,"locus YAL026C, strain drs2, stronger effect = lower value",0.153 (active) and 0.218 (active)
same,normalized growth,"locus YAL030W, strain snc1, stronger effect = lower value",0.892 (active) and 0.987 (inactive)
same,normalized growth,"locus YBL061C, strain skt5, stronger effect = lower value",0.578 (active) and 0.786 (active)
same,normalized growth,"locus YBR009C, strain hhf1, stronger effect = lower value",0.758 (active) and 0.788 (active)
same,normalized growth,"locus YBR023C, strain chs3, stronger effect = lower value",0.925 (inactive) and 0.92 (inactive)
same,normalized growth,"locus YBR171W, strain sec66, stronger effect = lower value",0.968 (inactive) and 0.998 (inactive)
same,normalized growth,"locus YBR231C, strain swc5, stronger effect = lower value",1.03 (inactive) and 1 (inactive)
same,normalized growth,"locus YBR279W, strain paf1, stronger effect = lower value",0.46 (active) and 0.808 (active)
same,normalized growth,"locus YCL011C, strain gbp2, stronger effect = lower value",0.879 (active) and 0.913 (inactive)
same,normalized growth,"locus YCL016C, strain dcc1, stronger effect = lower value",1.01 (inactive) and 0.977 (inactive)
same,normalized growth,"locus YCL061C, strain MRC1, stronger effect = lower value",0.827 (active) and 0.759 (active)
same,normalized growth,"locus YCL069W, strain vba3, stronger effect = lower value",0.437 (active) and 0.312 (active)
same,normalized growth,"locus YCR088W, strain abp1, stronger effect = lower value",0.604 (active) and 0.524 (active)
same,normalized growth,"locus YDL005C, strain med2, stronger effect = lower value",1 (inactive) and 1.03 (inactive)
same,normalized growth,"locus YDL040C, strain nat1, stronger effect = lower value",1.01 (inactive) and 1.02 (inactive)
same,normalized growth,"locus YDR001C, strain nth1, stronger effect = lower value",0.651 (active) and 0.789 (active)
same,normalized growth,"locus YDR069C, strain doa4, stronger effect = lower value",1.02 (inactive) and 1.01 (inactive)
same,normalized growth,"locus YDR137W, strain rgp1, stronger effect = lower value",0.997 (inactive) and 0.987 (inactive)
same,normalized growth,"locus YDR159W, strain sac3, stronger effect = lower value",1.03 (inactive) and 1.06 (inactive)
same,normalized growth,"locus YDR195W, strain ref2",1.11 (inactive) and 1.07 (inactive)
same,normalized growth,"locus YDR297W, strain sur2, stronger effect = lower value",1.01 (inactive) and 0.979 (inactive)
same,normalized growth,"locus YDR334W, strain swr1, stronger effect = lower value",0.472 (active) and 0.793 (active)
same,normalized growth,"locus YDR335W, strain msn5, stronger effect = lower value",1 (inactive) and 0.991 (inactive)
same,normalized growth,"locus YDR392W, strain spt3, stronger effect = lower value",0.423 (active) and 0.451 (active)
same,normalized growth,"locus YEL003W, strain gim4, stronger effect = lower value",1.02 (inactive) and 0.999 (inactive)
same,normalized growth,"locus YEL037C, strain rad23, stronger effect = lower value",1.01 (inactive)
same,normalized growth,"locus YEL061C, strain CIN8 (second series), stronger effect = lower value",1.01 (inactive)
same,normalized growth,"locus YER015W, strain faa2, stronger effect = lower value",0.528 (active) and 0.733 (active)
same,normalized growth,"locus YER016W, strain bim1, stronger effect = lower value",1.02 (inactive)
same,normalized growth,"locus YER111C, strain swi4, stronger effect = lower value",1.02 (inactive) and 1.01 (inactive)
same,normalized growth,"locus YER155C, strain BEM2 (second series), stronger effect = lower value",0.815 (active) and 0.926 (inactive)
same,normalized growth,"locus YFR010W, strain ubp6, stronger effect = lower value",0.351 (active) and 0.387 (active)
same,normalized growth,"locus YGL167C, strain pmr1, stronger effect = lower value",1.04 (inactive) and 1.05 (inactive)
same,normalized growth,"locus YGL173C, strain kem1, stronger effect = lower value",0.927 (inactive) and 0.93 (inactive)
same,normalized growth,"locus YGL227W, strain vid30, stronger effect = lower value",0.602 (active) and 0.427 (active)
same,normalized growth,"locus YGL240W, strain doc1, stronger effect = lower value",0.822 (active) and 0.865 (active)
same,normalized growth,"locus YGL253W, strain hxk2, stronger effect = lower value",0.468 (active) and 0.384 (active)
same,normalized growth,"locus YHR013C, strain ard1, stronger effect = lower value",0.432 (active) and 0.49 (active)
same,normalized growth,"locus YHR027C, strain rpn1, stronger effect = lower value",0.799 (active) and 0.766 (active)
same,normalized growth,"locus YHR030C, strain SLT2, stronger effect = lower value",0.106 (active)
same,normalized growth,"locus YHR079C, strain IRE1, stronger effect = lower value",0.11 (active)
same,normalized growth,"locus YHR142W, strain chs7, stronger effect = lower value",0.882 (inactive) and 0.977 (inactive)
same,normalized growth,"locus YJL092W, strain hpr5, stronger effect = lower value",0.334 (active) and 0.399 (active)
same,normalized growth,"locus YJL095W, strain BCK1 (second series), stronger effect = lower value",0.887 (active) and 0.923 (inactive)
same,normalized growth,"locus YJL095W, strain BCK1, stronger effect = lower value",0.106 (active)
same,normalized growth,"locus YJL115W, strain asf1, stronger effect = lower value",0.85 (active) and 0.877 (active)
same,normalized growth,"locus YJL129C, strain trk1, stronger effect = lower value",0.965 (inactive) and 0.979 (inactive)
same,normalized growth,"locus YJL154C, strain vps35, stronger effect = lower value",0.454 (active) and 0.657 (active)
same,normalized growth,"locus YJL164C, strain tpk1, stronger effect = lower value",0.824 (active) and 0.786 (active)
same,normalized growth,"locus YJL166W, strain qcr8, stronger effect = lower value",0.841 (active) and 0.839 (active)
same,normalized growth,"locus YJL187C, strain SWE1, stronger effect = lower value",0.798 (active)
same,normalized growth,"locus YJR066W, strain TOR1, stronger effect = lower value",0.00283 (active)
same,normalized growth,"locus YKL160W, strain elf1, stronger effect = lower value",0.717 (active) and 0.751 (active)
same,normalized growth,"locus YKR026C, strain gcn3, stronger effect = lower value",0.381 (active) and 0.353 (active)
same,normalized growth,"locus YKR091W, strain srl3, stronger effect = lower value",0.357 (active) and 0.316 (active)
same,normalized growth,"locus YLL001W, strain dnm1, stronger effect = lower value",0.995 (inactive) and 0.946 (inactive)
same,normalized growth,"locus YLL026W, stronger effect = lower value",0.836 (active) and 0.998 (inactive)
same,normalized growth,"locus YLL041C, strain sdh2, stronger effect = lower value",0.868 (active) and 0.944 (inactive)
same,normalized growth,"locus YLR027C, strain aat2, stronger effect = lower value",0.694 (active) and 0.939 (inactive)
same,normalized growth,"locus YLR113W, strain HOG1, stronger effect = lower value",0.141 (active)
same,normalized growth,"locus YLR221C, strain rsa3, stronger effect = lower value",0.372 (active) and 0.709 (active)
same,normalized growth,"locus YLR258W, strain gsy2, stronger effect = lower value",0.578 (active) and 0.778 (active)
same,normalized growth,"locus YLR262C, strain YPT6 (second series), stronger effect = lower value",0.923 (inactive) and 0.845 (active)
same,normalized growth,"locus YLR320W, strain mms22, stronger effect = lower value",0.973 (inactive) and 1 (inactive)
same,normalized growth,"locus YLR342W, strain FKS1, stronger effect = lower value",0.841 (active) and 0.823 (active)
same,normalized growth,"locus YLR357W, strain rsc2, stronger effect = lower value",0.629 (active)
same,normalized growth,"locus YLR370C, strain arc18, stronger effect = lower value",0.44 (active) and 0.485 (active)
same,normalized growth,"locus YLR384C, strain iki3, stronger effect = lower value",1.02 (inactive)
same,normalized growth,"locus YML120C, strain ndi1, stronger effect = lower value",0.961 (inactive) and 0.993 (inactive)
same,normalized growth,"locus YMR058W, strain fet3, stronger effect = lower value",0.167 (active) and 0.157 (active)
same,normalized growth,"locus YMR125W, strain sto1, stronger effect = lower value",0.759 (active) and 0.824 (active)
same,normalized growth,"locus YMR129W, stronger effect = lower value",0.507 (active) and 0.306 (active)
same,normalized growth,"locus YMR205C, strain PFK2, stronger effect = lower value",0.937 (inactive) and 0.943 (inactive)
same,normalized growth,"locus YMR231W, strain pep5, stronger effect = lower value",0.247 (active) and 0.309 (active)
same,normalized growth,"locus YNL071W, strain lat1, stronger effect = lower value",0.248 (active) and 0.315 (active)
same,normalized growth,"locus YNL183C, strain NPR1, stronger effect = lower value",0.000102 (active)
same,normalized growth,"locus YNL209W, strain ssb2, stronger effect = lower value",0.699 (active) and 0.694 (active)
same,normalized growth,"locus YNL248C, strain rpa49, stronger effect = lower value",0.693 (active) and 0.758 (active)
same,normalized growth,"locus YNL322C, strain KRE1 (second series), stronger effect = lower value",1.04 (inactive) and 1.03 (inactive)
same,normalized growth,"locus YNR049C, strain mso1, stronger effect = lower value",0.585 (active) and 0.756 (active)
same,normalized growth,"locus YOR001W, strain rrp6, stronger effect = lower value",0.947 (inactive) and 1 (inactive)
same,normalized growth,"locus YOR070C, strain gyp1, stronger effect = lower value",0.657 (active) and 0.767 (active)
same,normalized growth,"locus YOR080W, strain dia2, stronger effect = lower value",1.02 (inactive)
same,normalized growth,"locus YOR083W, strain WHI5, stronger effect = lower value",0.202 (active) and 0.184 (active)
same,normalized growth,"locus YOR106W, strain vam3, stronger effect = lower value",0.688 (active) and 0.741 (active)
same,normalized growth,"locus YOR231W, strain MKK1, stronger effect = lower value",0.0985 (active)
same,normalized growth,"locus YOR265W, strain rbl2, stronger effect = lower value",0.79 (active) and 0.861 (active)
same,normalized growth,"locus YOR270C, strain vph1, stronger effect = lower value",0.934 (inactive) and 0.992 (inactive)
same,normalized growth,"locus YOR290C, strain snf2, stronger effect = lower value",0.895 (inactive) and 0.926 (inactive)
same,normalized growth,"locus YPL051W, strain arl3, stronger effect = lower value",0.622 (active) and 0.599 (active)
same,normalized growth,"locus YPL078C, strain atp4, stronger effect = lower value",0.967 (inactive) and 0.972 (inactive)
same,normalized growth,"locus YPL106C, strain sse1, stronger effect = lower value",0.891 (inactive) and 0.792 (active)
same,normalized growth,"locus YPL240C, strain hsp82, stronger effect = lower value",1.02 (inactive) and 0.932 (inactive)
same,normalized growth,"locus YPL256C, strain CLN2, stronger effect = lower value",0.118 (active)

# Source: PubChem BioAssay AID1159580 (chemical genetic matrix, 2015)
